Results on 27 molecules are retold here after PubChem BioAssay.

Activity calls are given as the source filed them. Unless noted, no rule for the calls is given here.

Experiment [1] relates to XIP peptide (Xip251-270) binding. Briefly: XIP fragment 251-270 binding compounds – biochemical, small-molecule microarray, fluorescence 635/667 nm, 0.1 µg/mL protein, primary screen (AID 1182). The following applies: fluorescent protein binding, 635 nm, higher = more signal, called active from +8 up or from −8 down.
For experiment [2], the system named is XIP peptide (Xip251-270). Briefly: compounds binding XIP fragment 251-270 – biochemical, small-molecule microarray, fluorescence 635/667 nm, 0.5 µg/mL protein, primary screen (AID 1183). The following applies: fluorescence 635 nm, higher = more signal.
Experiment [3] in a line: blood-stage malaria parasite viability loss – strain 3D7, DAPI fluorescence, 100 nL, primary screen (AID 1184).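 Also: parasites grown inside human red blood cells in medium with human serum.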 The following applies: P. falciparum 3D7 growth, 3 d, higher = more signal.
Experiment [4] has as its target Homeobox protein Hox-A13 (Mus musculus) (UniProt Q62424). Briefly: disruptors of Hoxa13 oligonucleotide interaction – biochemical, fluorescence polarization, labeled oligonucleotide, primary screen (AID 1185). The following applies: Hoxa13:DNA binding, 15 min, higher = more signal, called active from +8 up or from −8 down.
Experiment [5] in a line: blockers of DNA damage checkpoint Chk1 activation – imaging, HeLa, hydroxyurea, phospho-Chk1 antibody, percent positive cells, primary screen (AID 1186). The following applies: hydroxyurea-induced phospho-Chk1 immunofluorescence imaging, higher = more signal.
Experiment [6] is described as follows: blockers of DNA damage checkpoint Chk1 activation – imaging, HeLa, hydroxyurea, phospho-Chk1 nuclear intensity, primary screen (AID 1187). The following applies: hydroxyurea-induced phospho-Chk1 immunofluorescence imaging, higher = more signal.

Chain of Homeobox protein Hox-A13 (Mus musculus) (Q62424 whole entry, looked up): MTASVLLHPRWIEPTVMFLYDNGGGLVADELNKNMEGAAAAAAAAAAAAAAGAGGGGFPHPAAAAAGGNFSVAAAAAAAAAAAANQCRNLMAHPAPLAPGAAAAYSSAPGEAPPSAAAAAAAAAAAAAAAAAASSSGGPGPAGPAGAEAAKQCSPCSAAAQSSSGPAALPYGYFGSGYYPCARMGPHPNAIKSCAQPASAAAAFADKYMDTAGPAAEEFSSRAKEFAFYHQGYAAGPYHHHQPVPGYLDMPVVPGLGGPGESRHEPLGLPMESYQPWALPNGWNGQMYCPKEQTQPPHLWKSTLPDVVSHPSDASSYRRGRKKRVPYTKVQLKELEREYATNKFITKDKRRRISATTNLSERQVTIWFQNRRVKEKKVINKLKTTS

With `C=C(CCCC)C(=O)CC[C@H](OC(=O)c1cccnc1)c1ccccc1OCCO`, the composite z-score in experiment [1] is 0.0328 (inactive); in experiment [2] it was 0.222. In addition, the z-score in experiment [3] was -3.02; in experiment [4], -5.25 (inactive); in experiment [5], -1.12 (inactive); in experiment [6], -0.27 (inactive).
In the case of `COC(=O)[C@@]1(Cc2ccccc2)[C@H]2c3cc(C(=O)N(C)C)n(CCSCCO)c3C[C@H]2CN1C(=O)c1ccccc1`, the figures for the composite z-score in experiment [1] and in experiment [2] were 0.115 (inactive) and 0.443, respectively. In addition, the z-score was -0.522 in experiment [3], -4.76 (inactive) in experiment [4], 0.585 (inactive) in experiment [5] and 0.248 (inactive) in experiment [6].
Turning to `O=C1OCCC/C=C\[C@H]2OC34C=CCN(Cc5ccccc5)C(=O)[C@H]3N(CCCCCCO)C(=O)[C@@H]4C12` (some centres not stated), the results for the composite z-score in experiment [1] and in experiment [2] were 0.704 (inactive) and -0.819, respectively. Also, the z-score is -0.364 in experiment [3], -5.34 (inactive) in experiment [4], -0.121 (inactive) in experiment [5] and 0.0626 (inactive) in experiment [6].
For the molecule `O=C1c2ccccc2[C@@]2(Cc3ccccc3N(CCN3CCOCC3)C2=O)[C@H](c2ccc(CO)cc2)N1Cc1ccccc1`, the composite z-score in experiment [1] is -0.178 (inactive); in experiment [2] it was 0.206. The z-score in experiment [3] is -0.119; in experiment [4], -0.421 (inactive); in experiment [5] it was -0.305 (inactive); in experiment [6], -0.0278 (inactive).
As to `CCCC[C@@H]1C[C@H]1[C@@H](NC(=O)c1ccco1)c1ccc(Cl)cc1`, the composite z-score in experiment [1] is 0.593 (inactive); in experiment [2], -0.111. Also, the z-score is -0.727 in experiment [3], -3.18 (inactive) in experiment [4], -0.522 (inactive) in experiment [5] and -0.995 (inactive) in experiment [6].
With `COCCOC(=O)N1C(=O)[C@@]2(c3cc(C#CC4=CCCCC4)ccc31)[C@H](C(N)=O)[C@H]1C(=O)O[C@H](c3ccccc3)[C@H](c3ccccc3)N1[C@@H]2c1ccc(OCCO)cc1`, the composite z-score in experiment [1] is 0.134 (inactive); in experiment [2], 0.729. Further, the z-score in experiment [3] was -2; in experiment [4] it was 2.15 (inactive); in experiment [5] it was -0.116 (inactive); in experiment [6], -0.321 (inactive).
On to `COc1ccc(CCNC(=O)[C@@H]2c3ccccc3C(=O)N(C3Cc4ccccc4C3)[C@H]2c2ccc(CO)cc2)cc1`, for which the composite z-score in experiment [1] is 1.14 (inactive); in experiment [2], 0.219. Also, the z-score in experiment [3] was -0.268; in experiment [4], -3.47 (inactive); in experiment [5], -0.222 (inactive); in experiment [6] it was -0.28 (inactive).
Take `O=C1O[C@H](c2ccccc2)[C@H](c2ccccc2)N2[C@H]1[C@@H](C(=O)N1CCN(c3ncccn3)CC1)[C@]1(C(=O)Nc3ccc(C#CC4=CCCCC4)cc31)[C@H]2c1ccc(O)cc1`: the composite z-score is 0.28 (inactive) in experiment [1] and 0.815 in experiment [2]. In addition, the z-score was -0.953 in experiment [3], 2.84 (inactive) in experiment [4], -0.329 (inactive) in experiment [5] and -0.513 (inactive) in experiment [6].
Take `CCOC(=O)C1=CCC(c2ccccc2)N(S(=O)(=O)CC[Si](C)(C)C)C1` (configuration not stated): the composite z-score in experiment [1] was -0.0447 (inactive); in experiment [2], 0.113. Also, the z-score was -0.391 in experiment [3], -2.31 (inactive) in experiment [4], -0.262 (inactive) in experiment [5] and 0.0088 (inactive) in experiment [6].
For the molecule `CCCC#C[Si](O[C@H](CC)c1cn([C@H](CO)Cc2ccccc2)nn1)(C(C)C)C(C)C`, the composite z-score in experiment [1] is 0.149 (inactive); in experiment [2] it was 0.405. For the same molecule, the z-score in experiment [3] is 0.129; in experiment [4], -0.713 (inactive); in experiment [5], 0.112 (inactive); in experiment [6], -0.311 (inactive).
Regarding `C#CCN(CC1=CCCCC1)[C@H](c1ccccc1Br)[C@@H](O)Cc1ccccc1`, the composite z-score is 0.0838 (inactive) in experiment [1] and -0.43 in experiment [2]. In addition, the z-score is 0.47 in experiment [3], -0.843 (inactive) in experiment [4], -0.164 (inactive) in experiment [5] and -0.155 (inactive) in experiment [6].
As to `O=C(NCc1ccccc1)[C@@]1(CCS(=O)(=O)c2ccccc2)N=C(c2ccc(OCCCO)cc2)O[C@H]1c1ccccc1`, the composite z-score in experiment [1] was 0.429 (inactive); in experiment [2], 0.565. For the same molecule, the z-score in experiment [3] is -2.05; in experiment [4], -1.15 (inactive); in experiment [5] it was -0.751 (inactive); in experiment [6], -0.64 (inactive).
On to `COc1ccc([Si](C)(C)[C@H]2[C@H](CCn3cc([C@H](O)c4ccccc4)nn3)O[C@@]3(C(=O)N(Cc4cccc(N5CCOC5=O)c4)c4ccccc43)[C@@H]2C)cc1`, for which the composite z-score in experiment [1] was -0.44 (inactive); in experiment [2], 0.548. Also, the z-score in experiment [3] was -1.54; in experiment [4] it was -3.83 (inactive); in experiment [5] it was -0.056 (inactive); in experiment [6] it was 0.324 (inactive).
For `CCOC(=O)C[C@H]1[C@H](OC(=O)Cc2ccc3c(c2)OCO3)[C@@H](NC(=O)c2ccc(-c3ccccc3)cc2)c2cc(OCCCO)ccc2N1C(=O)Cc1ccc(OC)cc1`, the composite z-score in experiment [1] was 0.784 (inactive); in experiment [2], 0.0066. Also, the z-score in experiment [3] is -1.72; in experiment [4], -1.61 (inactive); in experiment [5], -0.324 (inactive); in experiment [6], -0.116 (inactive).
Take `CC(C)c1ccc(NN2C(C(O)C(c3ccccc3)c3ccccc3)C=CC3C(=O)N(c4ccccc4)C(=O)C32)cc1` (configuration not stated): the composite z-score in experiment [1] was 0.234 (inactive); in experiment [2], 0.739. The z-score in experiment [3] is -0.536; in experiment [4], -2.67 (inactive); in experiment [5], 0.286 (inactive); in experiment [6], 0.207 (inactive).
For the molecule `CCOc1cc(C(O)C2C=CC3C(=O)N(c4ccccc4)C(=O)C3N2Nc2ccccc2)ccc1O` (configuration not stated), the composite z-score in experiment [1] is 0.497 (inactive); in experiment [2] it was 0.221. For the same molecule, the z-score was -0.033 in experiment [3], -4.03 (inactive) in experiment [4], -0.516 (inactive) in experiment [5] and -0.835 (inactive) in experiment [6].
For `CCOC(=O)[C@H]1CC=C2CC1C(=O)N1CCC[C@@H]1[C@@H]2O[Si](C)(C)C(C)(C)C` (some centres not stated), the composite z-score in experiment [1] is -0.473 (inactive); in experiment [2] it was -0.216. For the same molecule, the z-score in experiment [3] was -0.575; in experiment [4], -5.97 (inactive); in experiment [5], -0.696 (inactive); in experiment [6] it was -0.559 (inactive).
For the molecule `C=CCOC(=O)[C@H]1[C@@H]2C(=O)O[C@@H](c3ccccc3)[C@@H](c3ccccc3)N2[C@@H](c2ccc(OCCOC(=O)[C@@H]3C[C@@H]4C(=O)N[C@@H](CCCCN(C)C)C(=O)N4[C@@H]3c3ccc(O)cc3)cc2)[C@]12C(=O)Nc1ccc(I)cc12`, the composite z-score in experiment [1] is 1.74 (inactive); in experiment [2], 0.805. Besides, the z-score is -0.174 in experiment [3], 6.34 (inactive) in experiment [4], 0.936 (inactive) in experiment [5] and 0.679 (inactive) in experiment [6].
Turning to `CN(C)C(=O)[C@]1(Cc2ccccc2CN=[N+]=[N-])N=C(c2ccc(OCCCO)cc2)O[C@@H]1c1ccccc1CN=[N+]=[N-]`, the values for the composite z-score in experiment [1] and in experiment [2] were 1.01 (inactive) and 0.637, respectively. Further, the z-score in experiment [3] is -2.68; in experiment [4], -0.212 (inactive); in experiment [5] it was -0.123 (inactive); in experiment [6] it was -0.249 (inactive).
As for `CN1C(=O)C2C=CC(C(O)Cc3ccccc3)N(Nc3ccccc3)C2C1=O` (configuration not stated), the figures for the composite z-score in experiment [1] and in experiment [2] were -0.0041 (inactive) and 0.508, respectively. The z-score in experiment [3] was 0.538; in experiment [4], -4.51 (inactive); in experiment [5] it was -0.444 (inactive); in experiment [6] it was -0.889 (inactive).
Turning to `COc1ccc(C(=O)Nc2ccc(CN3C(=O)[C@@]4(O[C@@H](CCn5cc([C@H](O)c6ccccc6)nn5)[C@H]([Si](C)(C)c5ccc(OC)cc5)[C@H]4C)c4ccccc43)cc2)cc1`, the composite z-score in experiment [1] was 0.0679 (inactive); in experiment [2], 0.216. In addition, the z-score in experiment [3] was -2.3; in experiment [4] it was 0.568 (inactive); in experiment [5], -0.0665 (inactive); in experiment [6] it was -0.348 (inactive).
On to `CC(=O)n1cc(C(O)C2C=CC3C(=O)N(C)C(=O)C3N2Nc2ccccc2)c2ccccc21` (configuration not stated), for which the figures for the composite z-score in experiment [1] and in experiment [2] were 0.144 (inactive) and 0.383, respectively. Also, the z-score in experiment [3] is 0.413; in experiment [4], -3.76 (inactive); in experiment [5], -0.47 (inactive); in experiment [6] it was -0.987 (inactive).
As to `O=C1C[C@]2(c3ccc([N+](=O)[O-])cc3)C(=O)N(CCN3CCOCC3)c3cc(CO)ccc3[C@H]2N1C1CCCCC1`, the composite z-score was 1.2 (inactive) in experiment [1] and 0.314 in experiment [2]. In addition, the z-score in experiment [3] was 0.476; in experiment [4], -2.02 (inactive); in experiment [5] it was -0.533 (inactive); in experiment [6], -0.355 (inactive).
With `O=C1OCC=C[C@H]2OC34C=CCN(CCN5CCOCC5)C(=O)[C@H]3N(CCCO)C(=O)[C@@H]4[C@@H]12` (some centres not stated), the composite z-score was -0.0676 (inactive) in experiment [1] and -0.0046 in experiment [2]. Further, the z-score in experiment [3] is -1.83; in experiment [4], -4.01 (inactive); in experiment [5] it was 0.2 (inactive); in experiment [6], 0.099 (inactive).
For `CCOC(=O)C[C@H]1[C@H](OC(=O)c2ccc(C(=O)c3ccccc3)cc2)[C@@H](NC(=O)c2ccc(-c3ccccc3)cc2)c2cc(OCCCO)ccc2N1C(=O)c1ccccc1`, the composite z-score in experiment [1] is 0.233 (inactive); in experiment [2] it was 0.549. The z-score in experiment [3] was -0.786; in experiment [4] it was -1.36 (inactive); in experiment [5], 0.428 (inactive); in experiment [6], 0.303 (inactive).
Take `CCCN1C(=O)[C@]2(CCS(=O)(=O)c3ccccc3)N=C(c3ccc(OCCCO)cc3)O[C@@H]2c2ccccc21`: the composite z-score in experiment [1] was -0.0893 (inactive); in experiment [2], 0.11. In addition, the z-score in experiment [3] was -2.6; in experiment [4], -5.36 (inactive); in experiment [5] it was -0.701 (inactive); in experiment [6] it was -0.918 (inactive).
As to `Cc1ccc(S[C@]2(C(=O)NCCN3CCOCC3)CC(=O)N(Cc3ccccc3)[C@@H]2c2ccc(CO)cc2I)cc1`, the results for the composite z-score in experiment [1] and in experiment [2] were 0.302 (inactive) and 0.0473, respectively. Besides, the z-score in experiment [3] was -1.44; in experiment [4] it was -1.69 (inactive); in experiment [5], -0.0659 (inactive); in experiment [6] it was 0.184 (inactive).
